Many of the other results were omitted from the sample, so hits are more common in it than they were.
CD40 NFkB inh: inhibitors of CD40-induced NF-kB signaling, primary screen, BL2 cells, luciferase reporter, single point; CD40L-induced, 4 h; inhibition, % at 10 µM; 0.94% of 83,000 active;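 active = mean inhibition of at least 50% with a set share of replicates also reaching that level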;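 note: 0% = neutral control wells and 100% = IKK inhibitor VII at 50 µM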
An asterisk follows results filed as active; ! = repeats disagree; [ ] = another dose, or the depositor's remark.

SMILES | CD40 NFkB inh
Cc1ccc(S(=O)(=O)N(C)C[C@H]2OCCCC[C@H](C)Oc3ccc(NS(=O)(=O)c4ccc(F)cc4)cc3C(=O)N([C@H](C)CO)C[C@H]2C)cc1 | 10
C[C@@H]1CN([C@H](C)CO)C(=O)Cc2cc(NS(C)(=O)=O)ccc2O[C@@H]1CN(C)C(=O)Nc1ccccc1 | 5[25 µM]
c1ccc(N2CCN(c3nc(NCc4ccco4)c4ccccc4n3)CC2)cc1 | 29
O=C(c1ccccn1)N1C[C@H]2[C@@H](c3ccccc31)[C@@H](CO)N2C(=O)C1CCCC1 | 5
Cc1ccc(CC(=O)Nc2ncc([N+](=O)[O-])s2)cc1 | -47
COc1ccccc1CNC(=O)C[C@@H]1C[C@H]2c3cc(NC(=O)c4ccc5c(c4)OCO5)ccc3O[C@H]2[C@H](CO)O1 | 13[25 µM]
Cc1ccccc1S(=O)(=O)N1C[C@@H](O)COC[C@@H]2O[C@H](CC(=O)N3CCCCC3)CC[C@H]21 | 2[25 µM]
N#C[C@H]1[C@H](c2ccc(C#CC3CCCCC3)cc2)[C@@H](CO)N1C(=O)Nc1ccc(F)cc1 | 63*[25 µM]
O=C(Nc1ccc(S(=O)(=O)N2CCCC2)cc1)c1ccc(OCC2CCCO2)cc1 (stereo unspecified) | 24
C=C1CC(Cn2cc(Br)c(=O)[nH]c2=O)(c2ccc(-c3ccccc3)cc2)OC1=O (stereo unspecified) | 64*
N#C[C@@H]1[C@@H](c2ccc(C#Cc3ccc(F)cc3)cc2)[C@H](CO)N1C(=O)C1CCCC1 | -2
O=C(NC(CO)C(=O)OCc1ccccc1)OCc1ccccc1 (stereo unspecified) | 3
CCc1nc(N)c(C#N)c(-c2cccc3ccccc23)c1C | 4
O=C(Nc1ccc(N2CCOCC2)cc1)c1cn2ccccc2n1 | 57*
C/C=C/c1ccc([C@@H]2[C@H](CN(C)S(C)(=O)=O)N[C@@H]2CO)cc1 | 0[25 µM]
Cc1sc2ccccc2[n+]1CC(=O)O | -11
O=C(c1ccc(S(=O)(=O)Nc2ccccc2Cl)cc1)N1CCOCC1 | 7
COC(=O)C1C(C(=O)OC)C1(c1ccccc1)c1ccccc1 (stereo unspecified) | 3
COc1cccc(-c2ccc([C@H]3[C@@H](CO)N4C(=O)CNC[C@@H]34)cc2)c1 | 2[25 µM]
CC(C)(C)C(=O)COC(=O)c1ccc(N)c([N+](=O)[O-])c1 | -65
CO[C@@H]1CC[C@@H]2CCN(C)C(=O)CC3(CCCCC3)CN(C)C(=O)c3cccc(C#N)c3OC[C@@H]1O2 | 10[25 µM]
CN1c2ccc(-c3ccccc3)cc2[C@H]2[C@H](CCN2C(=O)c2ccccn2)[C@@H]1CO | -5
O=C(COC(=O)c1ccccc1C(=O)c1ccc(Cl)c([N+](=O)[O-])c1)NC1CC1 | 98*
N#C[C@@H]1[C@@H](c2ccccc2)[C@@H](CO)N1C(=O)c1cccnc1 | 5
COc1cccc(CN(C)C[C@H]2OCc3ccccc3-c3c(n(C)c4ccccc34)C(=O)N([C@H](C)CO)C[C@@H]2C)c1 | 19
SMILES | CD40 NFkB inh
N#CC1(NC(=O)COC(=O)c2cc([N+](=O)[O-])ccc2N2CCOCC2)CCCCC1 | -2
N#C[C@@H]1[C@H](c2ccc(C#CC3CCCC3)cc2)[C@H](CO)N1C(=O)c1cccc(F)c1 | -16
CC(=O)N1[C@@H]2c3ccc(-c4ccccc4)c(=O)n3C[C@H]1[C@H](CO)[C@H]2C(=O)NC1Cc2ccccc2C1 | -5[25 µM]
CC(C)CN(C[C@@H]1N[C@@H](CO)[C@@H]1c1ccccc1)C(=O)CN(C)C | -5[25 µM]
CCCNC(=O)N1[C@H](CO)[C@@H](c2ccccc2-c2ccccc2F)[C@@H]1C#N | -3[25 µM]
CCOC(=O)Cn1cnc2sc3c(c2c1=O)CCC3 | 56*
C=CC(=O)N1C/C(=C/c2ccc(F)cc2)C(=O)/C(=C\c2ccc(F)cc2)C1 | 68*
Cc1[nH]c2ccccc2c1C(c1ccccn1)N1CCC(C(N)=O)CC1 (stereo unspecified) | 62*
Cc1noc(C)c1S(=O)(=O)N1[C@@H]2CNC[C@H]1C2c1ccc(-c2cccc(F)c2)cc1 (stereo partly specified) | 5[25 µM]
C/C=C/c1ccc([C@@H]2[C@H](C#N)N(C(=O)c3cccnc3)[C@H]2CO)cc1 | -15[25 µM]
COc1ccccc1S(=O)(=O)N1CC[C@@H]2[C@H]1c1cc(-c3cccc(C#N)c3)ccc1N(C)[C@H]2CO | 13[25 µM]
C=C1C(=O)OC2C=C(CO)C3OC3C3OC3(C)CC(OC(=O)/C(=C/C)COC(C)=O)C12 (stereo unspecified) | 101*
CC(C)(C)[S@](=O)N1Cc2cc(C(=O)NC3CCCCC3)nc(-c3cccc(Br)c3)c2[C@@H]1CCO | 13
O=C(CN1CCCC1)N1c2ccccc2Sc2ccccc21 | 1
N#C[C@H]1[C@@H](c2ccc(-c3cccc(F)c3)cc2)[C@H](CO)N1C(=O)NC1CCCC1 | -3[25 µM]
CC(=O)Nc1ccc(Br)c(Cl)c1 | 3
COc1ccc2oc(C(=O)NCCc3ccccc3)c(C)c2c1 | 58*
COc1ccc(C(=O)[C@H]2[C@H]3C(=O)N(c4ccccc4)C(=O)[C@H]3C3C=CC=NN32)cc1 (stereo partly specified) | -45
O=C(Nc1ccccc1N1CCCCC1)c1ccc(-c2ccc(Cl)cc2)o1 | -2
CC1CCN(S(=O)(=O)c2ccc3c(c2)C(Cl)(Cl)C(=O)N3)CC1 | 53*
c1ccc(-c2noc(-c3cccnc3)n2)nc1 | -3
CCCCCCCCN1C(=O)C(C(C)=O)=C(C)C1(C)O (stereo unspecified) | 5[25 µM]
CN1c2ccc(-c3cccc(F)c3)cc2[C@@H]2[C@@H](CCN2C(=O)C2CCC2)[C@H]1CO | -19[25 µM]
O=C(Nc1ccc(F)cc1)N1C[C@H]2[C@@H](c3ccccc31)[C@@H](CO)N2C(=O)Cc1ccccn1 | -5
COc1cccc(CN2[C@@H]3CN(C(=O)CC(F)(F)F)c4ccccc4[C@@H]3[C@@H]2CO)c1 | -3[25 µM]
SMILES | CD40 NFkB inh
COc1cccc(NC(=O)C[C@H]2CC[C@H]3[C@@H](COc4ccc(NC(=O)C5CC5)cc4C(=O)N3C)O2)c1 | -16[25 µM]
Cc1noc(C)c1S(=O)(=O)Nc1ccc2c(c1)C(=O)N([C@H](C)CO)C[C@H](C)[C@@H](CN(C)C(=O)Nc1cccc3ccccc13)OCCCC[C@@H](C)O2 | 0[25 µM]
c1ccn2cc(-c3ccc4c(c3)OCCO4)nc2c1 | 67*
O=C(Nc1ccc2c(c1)[C@@H]1C[C@H](CC(=O)N3CCCCC3)O[C@H](CO)[C@@H]1O2)NC1CCCCC1 | -2[25 µM]
CSC1SCC2C(=O)N(C)C(C(C)C)C(=O)OCC(NC(=O)c3cnc4ccccc4n3)C(=O)NC(C)C(=O)N(C)C1C(=O)N(C)C(C(C)C)C(=O)OCC(NC(=O)c1cnc3ccccc3n1)C(=O)NC(C)C(=O)N2C (stereo unspecified) | 92*
COc1ccccc1N(C(C)=O)C1=C(Cl)C(=O)c2ccccc2C1=O | 101*
O=C(COC(=O)Cc1ccsc1)Nc1ccc(Cl)cc1F | 3
Oc1[nH]c2ccccc2c1N=Nc1ccccc1 | -73
Cc1ccc(-c2nnc(NC(=O)c3ccc([N+](=O)[O-])o3)o2)c(C)c1 | -4
N#C[C@@H]1[C@@H](c2ccc(C#CC3CCCC3)cc2)[C@H](CO)N1C(=O)Nc1ccc(F)cc1 | 21
CN1C(=O)c2cc(NC(=O)C3CCOCC3)ccc2OC[C@@H]2O[C@H](CC(=O)NCCc3ccncc3)CC[C@@H]21 | 5[25 µM]
CCCCC(C)Sc1nc2c([nH]1)c(=S)n(C)c(=O)n2C (stereo unspecified) | -37
O=C1CC(c2ccc3c(c2)OCO3)Sc2nc3ccccc3n21 (stereo unspecified) | 60*
